These results are taken from PubChem BioAssay (NCATS).

Records with an inconclusive call do not appear. A number with no mark means an inactive call. Activity calls are given as the source filed them. Calls come from the whole dose curve; as a rule, active = well fitted inhibition curve with a large enough effect; inconclusive = small, poorly fitted or top-dose-only effect; inactive = flat fitted curve, though single readings scatter. *1 amine or outer side, *2 acyl side, *3 side chain or, on linkers, in order; H or OH if unused. Where a SMILES comes first, the peptide text is derived from it. [ ]: non-standard residue; d: D form. The star is where a group is joined. ξ: configuration not given here. X9 = CCC(C)(N*)C(=O)C1CC[C@@H](C(=O)N[C@@H](Cc2ccccc2)C(=O)NCC(=O)O)N1; X8 = O=C([C@@H]1CC(O)CN1[*:1])[*:2]; aIle = CC[C@@H](C)[C@H](N)C(=O)O; Thr(3ξ) = CC(O)[C@H](N)C(=O)O; ξIva = CCC(C)(N)C(=O)O; Aib = CC(C)(N)C(=O)O
% is set by controls: 0 for no effect and ±100 for the full control effect.

The test can be described thus: P-glycoprotein substrates identified in KB-8-5-11 adenocarcinoma cell line, qHTS therapeutic library screen (AID 1346987). Note: nearly all actives have a fitted effect of over 65% in size. The following applies: KB-8-5-11 (P-gp overexpressing) viability, CellTiter-Glo, 72 h; series mostly up to 44.5 µM; activity change, negative = cytotoxicity: at the top concentration. The method in brief: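 KB-8-5-11, a colchicine-selected P-gp-overexpressing KB-3-1 subline, was grown without colchicine for the assay. Cells were seeded at 500 cells/well, dosed in concentration-response and incubated 72 h at 37 degree C, 5% CO2. Viability was read by CellTiter-Glo luminescence.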
A general note: qHTS replaces the single test concentration by a dilution series.
With `COc1ccccc1Oc1c(NS(=O)(=O)c2ccc(C)cn2)nc(-c2ccncc2)nc1OC`, the “activity change, negative = cytotoxicity” value is -15.4%.

On to `C[C@@H]1O[C@@H](OC[C@H]2O[C@@H](OCc3ccccc3)[C@H](O)[C@@H](O)[C@@H]2O)[C@H](O)[C@H](O)[C@H]1O`, for which the “outcome” value is “inactive [at 17.3 µM]”.

On to `CC(C)C[C@H](NC(=O)[C@@H]1O[C@H]1C(=O)O)C(=O)NCCCCN=C(N)N`, for which the “activity change, negative = cytotoxicity” value was -7.76%.

Regarding `OC[C@@]1(O)CO[C@H](OC[C@H]2O[C@@H](OC(CCCCc3ccc(O)cc3)CCc3ccc(O)cc3)[C@H](O[C@H]3OC[C@](O)(CO)[C@H]3O)[C@@H](O)[C@@H]2O)[C@@H]1O` (stereo partly specified), the “activity change, negative = cytotoxicity” value was 4.32% [at 17.3 µM].

Turning to `OC[C@H]1O[C@@H](OCCc2ccccc2)[C@H](O[C@@H]2OC[C@@H](O)[C@H](O)[C@H]2O)[C@@H](O)[C@@H]1O`, the “outcome” value was “inactive [at 17.3 µM]”.

On to `C/C=C/C=C/C=C/C(=O)O[C@@H]1[C@@H](OC)C2=C(C(=O)N(C(CCC(=O)O)C(=O)O)C2)[C@@]2(C)CCCC(C)(C)[C@H]12` (stereo partly specified), for which the “activity change, negative = cytotoxicity” value is 0.184% [at 17.3 µM].

On to `COc1cc(C)c(C(=O)NC2C(C)OC(OC3CCC(C)C4C3C=C(C)C3/C(C)=C\CC/C(C)=C/C5(C)C=C(C(=O)O)C(C)CC56OC(=O)/C(=C(\O)C34C)C6=O)C(O)C2(C)O)c(O)c1` (stereo unspecified), for which the outcome was “inactive [at 9.29 µM]”.

In the case of `O=C1NC(=O)/C(=C/c2cccc(C(F)(F)F)c2)S1`, the “activity change, negative = cytotoxicity” value was -15.3%.

Take `C=C1C(O)C(O)C2(CC3C(C)=CCC4C(C)(C(=O)O)CCCC34C)OC2C1O` (stereo unspecified): the “activity change, negative = cytotoxicity” value is 8.49%.

`CC1C(O)C(O)C2C(C(=O)OCCc3ccc(O)cc3)=COC(O[C@@H]3O[C@H](CO)[C@@H](O)[C@H](O)[C@H]3O)C12` (stereo partly specified): the “activity change, negative = cytotoxicity” value was 1.81% [at 17.3 µM].

`OC[C@H]1O[C@@H](OCc2ccccc2)[C@H](O)[C@@H](O)[C@@H]1O`: the outcome was inactive.

For the compound `COc1ccc(C2(O)c3c(ccc4c3OC(C)(CCC=C(C)C)C=C4)NC(=O)C2OC)cc1` (stereo unspecified), the “activity change, negative = cytotoxicity” value is 6.56% [at 17.3 µM].

On to `C[C@@H]1CC[C@]2(C(=O)O)CC[C@]3(C)C(=CCC4[C@@]5(C)C[C@@H](O)[C@@H](O)C(C)(C)C5CC[C@]43C)C2[C@]1(C)O` (stereo partly specified), for which the “outcome” value was “inactive [at 17.3 µM]”.

On to `CC1(O)CC(O)C2C(C(=O)O)=COC(OC3OC(CO)C(O)C(O)C3OC(=O)/C=C/c3ccc(O)cc3)C21` (stereo unspecified), for which the “outcome” value was “inactive [at 17.3 µM]”.

Turning to `C[C@@H]1CC[C@]2(C(=O)O[C@@H]3O[C@H](CO[C@@H]4O[C@H](CO)[C@@H](O)[C@H](O)[C@H]4O)[C@@H](O)[C@H](O)[C@H]3O)CC[C@]3(C)C(=CCC4[C@@]5(C)CC[C@H](O)[C@](C)(C(=O)O)C5CC[C@]43C)[C@@H]2[C@]1(C)O` (stereo partly specified), the outcome was “inactive [at 9.29 µM]”.

Turning to `O=C(/C=C/c1ccc(O)cc1)O[C@@H]1C[C@@](O)(C(=O)O)C[C@@H](O)[C@@H]1O`, the compound was called inactive.

Turning to `CC1(CO)CC(O)C2(C)CCC3(C)C(=CCC4C5(C=O)CCC(OC6OC(C(=O)O)C(O)C(O)C6OC6OC(C(=O)O)C(O)C(O)C6O)C(C)(C)C5CCC43C)C2C1` (stereo unspecified), the outcome was “inactive [at 9.29 µM]”.

Take `C/C(=C\CC/C(C)=C/CC[C@]1(C)CCc2cc(O)cc(C)c2O1)CC/C=C(\C)C(=O)O`: the “activity change, negative = cytotoxicity” value is 2.58% [at 17.3 µM].

Take `Cc1cc(C)c2nc(-c3ccccn3)cc(C(=O)Nc3ccc(S(=O)(=O)Nc4onc(C)c4C)cc3)c2c1`: the “activity change, negative = cytotoxicity” value was 3.65%.

For the compound `O=C(O)C1(c2ccc(-c3ccc(Cl)c(Cl)c3)c(F)c2)CC1`, the “activity change, negative = cytotoxicity” value was -6.62%.

Regarding `COc1cc(C)c(C(=O)OC2C(C)OC(OC3CCC(C)C4C3C=C(C)C3/C(C)=C\CC/C(C)=C/C5(C)C=C(C(=O)O)C(C)CC56OC(=O)/C(=C(\O)C34C)C6=O)C(O)C2O)c(OC)c1` (stereo unspecified), the activity change, negative = cytotoxicity is 8.21% [at 9.29 µM].

Regarding `C/C(=C\C1CCC(C)C2CCC3(C)OC123)C(=O)O` (stereo unspecified), the “activity change, negative = cytotoxicity” value is 3.55%.

As for `CC(C)c1ccc2c(c1)[C@H](O)CC1[C@@](C)(C(=O)O)CCC[C@]21C` (stereo partly specified), the “activity change, negative = cytotoxicity” value was 7.86%.

Consider `CC1(C)CCC2(C(=O)O)CCC3(C)C(=CCC4C5(C)CCC(O)C(C)(CO)C5C(O)CC43C)C2C1` (stereo unspecified), for which the “outcome” value is “inactive [at 17.3 µM]”.

As to `C[C@H]1[C@H](C)CC[C@]2(C(=O)O)CC[C@]3(C)C(=CCC4[C@@]5(C)C[C@@H](O)[C@H](O)C(C)(C)C5CC[C@]43C)[C@H]12` (stereo partly specified), the “outcome” value is “inactive [at 17.3 µM]”.

As to `CC[C@@H](C)[C@H](NC(=O)C(C)(C)NC(=O)[C@H](CCC(N)=O)NC(=O)C(C)(CC)NC(=O)[C@H](Cc1c[nH]c2ccccc12)NC(C)=O)C(=O)N[C@H](C(=O)NC(C)(C)C(=O)N[C@@H](CC(C)C)C(=O)NC(C)(C)C(=O)N1CCC[C@H]1C(=O)N[C@@H](CCC(N)=O)C(=O)NC(C)(C)C(=O)N1CC(O)C[C@H]1C(=O)NC(C)(CC)C(=O)C1CC[C@@H](C(=O)N[C@@H](Cc2ccccc2)C(=O)NCC(=O)O)N1)C(C)O` (stereo partly specified) (Ac-W[ξIva]Q[Aib][aIle][Thr(3ξ)][Aib]L[Aib]PQ[Aib][X8]-X9), the activity change, negative = cytotoxicity was -19% [at 5.11 µM].
